Bioassay records deposited in PubChem BioAssay by Buhrlage Lab, Dana-Farber Cancer Institute and Novartis Institutes for BioMedical Research (Cambridge, Mass).
This is a sample that favours compounds with a hit; in the whole collection about 9.6% have one here.
USP17 inh: human USP17-like deubiquitinase inhibition; purified USP17, Ub-rhodamine cleavage fluorescence, 3 h; 6.5% of 47,000 active; inhibition, % at 50 µM; A8MUK1
Target sequence (A8MUK1 whole entry, looked up): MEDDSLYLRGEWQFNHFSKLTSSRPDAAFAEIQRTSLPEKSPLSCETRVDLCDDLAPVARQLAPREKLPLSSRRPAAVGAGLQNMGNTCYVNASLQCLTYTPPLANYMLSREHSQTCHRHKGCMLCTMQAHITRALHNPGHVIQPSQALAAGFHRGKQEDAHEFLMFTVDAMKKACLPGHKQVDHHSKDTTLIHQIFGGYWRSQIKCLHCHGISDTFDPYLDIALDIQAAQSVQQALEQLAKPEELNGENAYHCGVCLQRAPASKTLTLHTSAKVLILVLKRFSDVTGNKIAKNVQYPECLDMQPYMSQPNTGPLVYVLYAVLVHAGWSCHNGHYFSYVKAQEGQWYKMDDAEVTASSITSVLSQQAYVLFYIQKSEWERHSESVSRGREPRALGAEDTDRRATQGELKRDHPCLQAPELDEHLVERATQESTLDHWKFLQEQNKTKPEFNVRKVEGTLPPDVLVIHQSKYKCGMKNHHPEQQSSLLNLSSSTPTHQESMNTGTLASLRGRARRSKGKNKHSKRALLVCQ
USP30 block: inhibitors of human USP30 deubiquitinase; purified USP30, Ub-rhodamine cleavage fluorescence; 5.3% of 47,000 active; inhibition, % at 25 µM; Q70CQ3; AID 1645860
Active calls of the source: *; . = no result given. Rule as the data show it: active = inhibition above about 30%; inactive = the rest.

SMILES	USP17 inh	USP30 block
O=C(Cc1ccc(N2CCCC2=O)cc1)NC1CCCc2ccccc21 (stereo not drawn)	-6	4
O=C(CCn1c(=O)[nH]c2ccccc2c1=O)N1CCN(c2ccc([N+](=O)[O-])cc2)CC1	17	-1
COCCN1C(=O)c2ccccc2C(C(=O)N2CCOCC2)C12CCCCC2 (stereo not drawn)	2	.
Cc1ccccc1OCCSc1nc2ccccc2n1CC(=O)NC1CC1	31*	50*
Cc1ccc(S(=O)(=O)N2CCC(C(=O)Nc3nnc(C)o3)CC2)c(C)c1	-3	37*
CSc1ccc(CNC(=O)Cc2c(C)n[nH]c2C)cc1	15	34*
O=C(c1ccccc1F)N1CCN(c2nc(-c3ccc(Cl)cc3)no2)CC1	-6	44*
Cc1ccccc1NC(=O)Cn1c(C)cc(=O)n2nc(C3CCCCC3)nc12	3	18
CC(C)c1ccc(NC(=O)C2C3C=CC4(O3)C2C(=O)N(CCCN2CCC(Cc3ccccc3)CC2)C4C(=O)NC2CCCCC2)cc1 (stereo not drawn)	0	36*
Cc1c(Cl)cccc1Nc1nc2c(S(=O)(=O)c3ccccc3)nnn2c2ccc(Cl)cc12	57*	.
Cc1cccc(C(=O)N2CCC[C@@]3(C[C@@H](Oc4ccccc4F)CO3)C2)n1	-1	0
CCc1ccc(S(=O)(=O)Nc2ccc3[nH]ncc3c2)cc1	7	0
CCn1c(SCC(=O)Nc2ccc(C)cc2)nnc1-c1cnccn1	-1	-12
COc1cccc(-c2cc3n(C)c(C)c(CCC(=O)NCc4ccccc4)c(=O)n3n2)c1	-4	0
Cc1cccc(C)c1NC(=O)CN1C(=O)c2cccnc2Sc2ccccc21	4	-58
Cc1c(C(=O)Nc2ccccn2)oc2c(Cl)cccc12	33*	48*
O=C(Nc1ccccc1F)NC1CCN(c2ccc(F)cc2)C1=O (stereo not drawn)	51*	80*
O=C(Cn1c(=O)c2ccccc2n(CC(=O)Nc2cc(Cl)cc(Cl)c2)c1=O)NCc1ccco1	30	40*
CC(C)(C)c1ccccc1NC(=O)COc1cnc2ccccc2n1	2	9
Cc1ncc(-c2cncc(CC3CCN(Cc4cccnc4)CC3)n2)n1C	6	-3
CCOC(=O)COc1nc(-c2ccccc2)cc(-c2cccs2)c1C#N	-5	-9
O=C(C1CCCC1)N1Cc2ccccc2CC2(CCN(Cc3cccnc3)C2)C1 (stereo not drawn)	-5	-13
O=C(Cc1ccccc1F)NCC(=O)Nc1nc2ccccc2[nH]1	15	15
O=S1(=O)c2ccccc2NC(c2ccc(Cl)c(Cl)c2)N1Cc1ccccc1 (stereo not drawn)	-41	29
CC(=O)c1cccc(NC(=O)C(C)Nc2nc(Nc3cc(C)cc(C)c3)nc(Nc3cc(C)cc(C)c3)n2)c1 (stereo not drawn)	1	-19
SMILES	USP17 inh	USP30 block
CCC(C(=O)Nc1ccccc1F)n1c(SCc2cccc(F)c2)nc2ccncc21 (stereo not drawn)	5	-1
COc1ccc(-n2nnc(S(=O)(=O)c3ccc(OC)cc3)c2C)cc1	-5	-10
CCN(C(=O)c1cccc(-n2nc(C)cc2C)c1)[C@H]1C[C@@H](c2ccccc2)OC2(CCNCC2)C1	-9	34*
Cc1ccnc(SCc2cc(=O)n3[nH]c(C)c(-c4ccccc4)c3n2)n1	-15	10
Cc1nc(C)c(-c2nc(-c3ccc4c(c3)[nH]c(=O)n4C3CCCC3)no2)s1	-11	-334
O=C(NCC(=O)N1CCCCC1)c1cccc(-c2ccc(CC3CCCNC3=O)cc2)c1 (stereo not drawn)	-2	18
O=C(NC1CCN(Cc2ccccc2)CC1)c1ccc(Cn2c(=O)[nH]c3ccccc3c2=O)cc1	-6	0
CCOc1cc(CNC(=O)C2CCCN(c3nc4ccc(C)cc4[nH]3)C2)ccc1OC (stereo not drawn)	3	2
O=C1O[C@@H]2C[C@H]3C[C@@H]2[C@@H]1[C@H]3C(=O)N1CCN(c2ccc(F)cc2)CC1	0	0
Cc1nccc(C2CCCN(C(=O)c3cccc4c3OCCO4)C2)n1 (stereo not drawn)	0	0
Oc1ccc2c3c1[C@@H](O)C1OC1[C@]31Oc3cccc4c3[C@](C=C[C@@H]4O)(O2)O1 (stereo partly drawn)	46*	-54
Cc1ccc2[nH]cc(S(=O)(=O)c3cc(Cl)cc(Cl)c3)c(=O)c2c1	48*	-33
O=C(NC1CCCC1)C1c2c(ccc3ccccc23)OCC(=O)N1c1cccc(F)c1 (stereo not drawn)	10	5
CC(C)[C@H](NC(=O)C1CCN(C(=O)[C@@H](N)Cc2ccccc2)CC1)C(=O)NCc1ccc(F)cc1	-11	5
Cc1cccc(-n2nc(C)c3c2NC(=O)CC3C(=O)c2ccc3c(c2)OCO3)c1 (stereo not drawn)	0	8
Cc1ccc(S(=O)(=O)N[C@@H](C(=O)N2CCC(C(=O)N[C@@H](Cc3ccccc3)C(=O)O)CC2)C(C)C)cc1	0	5
CC(NC(=O)Cc1cccc(F)c1)c1nc(-c2cccnc2)n[nH]1 (stereo not drawn)	17	23
CCOc1ccccc1NC(=O)Nc1cccn2ncnc12	0	19
Cc1ccc(NC2c3ccccc3C(=O)N2c2ccccn2)cc1 (stereo not drawn)	-4	-10
Fc1ccc(CNc2nn3c(-c4cccnc4)cnc3s2)cc1	25	2
COc1ccccc1-c1cc2c(=O)n(Cc3nc(-c4ccccc4C)no3)ccn2n1	-4	47*
CNc1nc2c(c(=O)n1Cc1ccccc1)CN(C(=O)c1ccc(CN)cc1)CC2	59*	25
Cc1ccccc1CSCC(=O)Nc1ccc2[nH]c(=O)[nH]c2c1	45*	42*
Cc1ccc2c(c1)C(=O)N(C(C)C(=O)Nc1c(C)n[nH]c1C)CC1(CCOCC1)O2 (stereo not drawn)	-11	-12
O=C(CCC1CCCCC1)N1CCN(c2ncnc3c2nnn3Cc2ccccc2)CC1	12	32*
SMILES	USP17 inh	USP30 block
COc1cccc(CNC(=O)C(C)N2C(=O)CCCc3ccccc32)c1 (stereo not drawn)	2	-2
O=C(CCCCCn1c(=O)c2sccc2n(CC(=O)c2ccc(Cl)c(Cl)c2)c1=O)NCc1ccc2c(c1)OCO2	20	6
COc1cc2nc(SCC(=O)c3ccc(F)cc3)n3nc(C)nc3c2cc1OC	-12	-44
O=C(/C=C/c1ccco1)Nc1nc2c(s1)COCC2	-47	-231
CN1CCN(c2nc3cccnc3n(CCNc3ncc(C(F)(F)F)cc3Cl)c2=O)CC1	-6	-21
O=C(C1CCN(c2cnc3nccnc3c2)CC1)N1CCN(c2ccc(F)cc2)CC1	-121	-435
COc1ccc(C(=O)Cn2c(N(C)C)nc3c2c(=O)n(C)c(=O)n3C)cc1	15	23
COc1ccc(OCCCn2c(CNC(=O)c3ccco3)nc3ccccc32)cc1	41*	48*
CCC(=O)N(C1CCOCC1)C1CCN(S(=O)(=O)c2ccc(C)cc2C)CC1	-12	-3
CC1CCC(NC(=O)C2CCN(S(=O)(=O)c3ccc4c(c3)OCCCO4)CC2)CC1 (stereo not drawn)	11	23
CC(=O)Nc1ccc(-n2cnc(C(=O)N3CCCC(C)C3)c2)nc1 (stereo not drawn)	11	41*
